The results in this text go back to PubChem BioAssay.

Assay [1] can be described thus: probe aShh binding to arrayed compounds – biochemical, biotinylated probe, 635/667 nm fluorescence, primary screen (AID 1114).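 Further: probe is biotin-labelled aShh protein from a stem cell growth factor screen; measures binding of labelled protein to compounds printed on the slide; score merges feature fluorescence at 667 nm with signal-to-noise.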 The following applies: small-molecule microarray, higher = more signal.
A short description of assay [2]: probe aNog binding to arrayed compounds – biochemical, biotinylated probe, 635/667 nm fluorescence, primary screen (AID 1115).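 Further: probe is biotinylated aNog protein used at 0.15 µg/mL for 1 h at 4 C; z-score combines 667 nm fluorescence of each spot with its signal to noise.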 The following applies: small-molecule microarray, higher = more signal.
For assay [3], the target named is Torsin-1A-interacting protein 1 (Homo sapiens) (UniProt Q5JTV8). Description: compound microarray binding of lysate hLAP1 – cell lysate, small-molecule microarray, COS7 lysate, 635/667 nm fluorescence, primary screen (AID 1116). The following applies: 635 nm fluorescence, higher = more signal.
The target in the next assay is Albumin (Bos taurus) (UniProt P02769). As to the kind of experiment: compounds binding labelled BSA control protein – biochemical, small-molecule microarray, Alexa647 label, 635/667 nm fluorescence, artefact control for SMM control protein annotation, profiling panel (AID 1118).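 Further: score merges 667 nm emission intensity and signal-to-noise per printed compound spot.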 The following applies: BSA-A647 binding, fluorescence 635 nm, higher = more signal.
A short description of assay [4]: probe aXIP binding to arrayed compounds – biochemical, NeuroSMM set, 635/667 nm fluorescence, primary screen (AID 1119).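 Further: probe is the protein aXip251-270 applied at 1 µg/mL to compound-printed slides; binding of probe to printed compounds measured as 667 nm fluorescence plus signal to noise.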 The following applies: small-molecule microarray, higher = more signal, called active from +8 up or from −8 down.
Assay [5] can be described thus: probe aNOTCH3 binding on compound microarray – biochemical, small-molecule microarray, 635/667 nm fluorescence, primary screen (AID 1120).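 Further: probe is a biotin-tagged antibody raised against NOTCH3 rather than NOTCH3 protein; score merges spot fluorescence near 667 nm with spot signal to noise.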 The following applies: higher = more signal.
Assay [6] is described as follows: probe aNOTCH2 binding on compound microarray – biochemical, small-molecule microarray, 635/667 nm fluorescence, primary screen (AID 1121).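 Further: score merges feature fluorescence read at 667 nm with its signal to noise.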 The following applies: higher = more signal.
The target in assay [7] is Carbonic anhydrase 2 (Homo sapiens) (UniProt P00918). Description: compounds binding carbonic anhydrase 2 – biochemical, small-molecule microarray, Alexa647-labelled CAII, profiling panel (AID 1122). The following applies: CAII-A647 binding fluorescence, higher = more signal.
Assay [8] is described as follows: COS7 lysate on small-molecule microarray, probe aHis, 635 nm (AID 1123).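 Further: z-score combines 667nm fluorescence intensity with signal-to-noise per printed compound spot.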 The following applies: COS7 cell lysate, fluorescence, higher = more signal.
Assay [9] is described as follows: probe aLAP1 signal on lysate-treated microarray – cell lysate, small-molecule microarray, COS7 lysate, primary screen (AID 1124).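 Further: lysate comes from COS7 cells expressing LAP1 and is applied at 0.3 µg/mL; score merges spot fluorescence near 667 nm with signal-to-noise over triplicate slides.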 The following applies: probe aLAP1, fluorescence, higher = more signal.
The test system of the next assay is Sam68 (KHDRBS1). As to the kind of experiment: compounds binding KHDRBS1 protein – biochemical, small-molecule microarray, 635 nm fluorescence, primary screen (AID 1125).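 Further: score merges 667 nm channel intensity with signal to noise over triplicate slides.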 The following applies: higher = more signal.
Assay [10] concerns Chordin-like protein 2 (CHRDL2). Description: compounds binding chordin-like 2 – biochemical, small-molecule microarray, 635 nm fluorescence, primary screen (AID 1126).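 Further: printed compound slides probed with Chrdl2 protein at 4 µg/mL for 1 h at 4 C; score merges 667 nm emission intensity with signal to noise over three replicate slides.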 The following applies: fluorescence 635 nm, higher = more signal.
Assay [11] concerns the target Concanavalin-A (Canavalia ensiformis) (UniProt P02866). Description: compounds binding concanavalin A lectin – biochemical, small-molecule microarray, Alexa647 label, 635 nm, artefact control for SMM control protein annotation, primary screen (AID 1127).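 Further: z combines 667 nm emission intensity with signal-to-noise across three replicate slides.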 The following applies: ConA-A647 binding fluorescence, higher = more signal.
Assay [12] can be described thus: compounds binding Alexa647 anti-His antibody – biochemical, small-molecule microarray, 635 nm fluorescence, artefact control for SMM control protein annotation, primary screen (AID 1128).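 Further: score merges feature fluorescence with signal-to-noise for each printed compound spot.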 The following applies: higher = more signal.
Assay [13] deals with Human papillomavirus type 1a E7 protein (residues 1-88). As to the kind of experiment: HPV1a E7 small-molecule binders, primary screen, biochemical, small-molecule microarray, residues 1-88, 635 nm (AID 1129). The following applies: small-molecule microarray binding, fluorescence 635 nm; higher = more signal.
Assay [14] deals with Focal adhesion kinase 1 (Homo sapiens) (UniProt Q05397). As to the kind of experiment: PTK2 protein binding on printed compound slides – biochemical, small-molecule microarray, 635/667 nm fluorescence, BSA, DTT, primary screen (AID 1130).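 Further: composite of spot emission at 667 nm and signal to noise over triplicate slides.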 The following applies: 635 nm fluorescence, higher = more signal.
The subject of assay [15] is Fibrinogen (Alexa647-labelled). As to the kind of experiment: Alexa647-fibrinogen binding to printed small molecules – biochemical, small-molecule microarray, 635/667 nm fluorescence, artefact control for SMM control-protein annotation, profiling panel (AID 1131).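 Further: z-score merges 667 nm fluorescence with per-spot signal-to-noise over triplicate slides.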 The following applies: fibrinogen-A647 binding fluorescence, higher = more signal.
Assay [16] has as its target Follistatin (Homo sapiens) (UniProt P19883). As to the kind of experiment: FST protein binding to printed compounds – biochemical, small-molecule microarray, 635/667 nm fluorescence, primary screen (AID 1132). The following applies: 635 nm fluorescence, higher = more signal.
Assay [17] addresses Fibroblast growth factor 2 (Homo sapiens) (UniProt P09038). Description: basic fibroblast growth factor binding to printed compounds – biochemical, small-molecule microarray, 635/667 nm fluorescence, primary screen (AID 1133). The following applies: FGF2, fluorescence 635/667, higher = more signal.
The nature of assay [18]: JC-1 mitochondrial potential readout, lung cancer cells – cell-based, A549, JC-1 fluorescence, basal, 24 h, 100 nL, profiling panel (AID 1138).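 Further: A549 lung adenocarcinoma cells under basal conditions with no added stimulus; test concentration not given here.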 The following applies: higher = more signal.

Active and inactive are the calls of the source.

Chain of Fibroblast growth factor 2 (Homo sapiens) (P09038 whole entry, looked up): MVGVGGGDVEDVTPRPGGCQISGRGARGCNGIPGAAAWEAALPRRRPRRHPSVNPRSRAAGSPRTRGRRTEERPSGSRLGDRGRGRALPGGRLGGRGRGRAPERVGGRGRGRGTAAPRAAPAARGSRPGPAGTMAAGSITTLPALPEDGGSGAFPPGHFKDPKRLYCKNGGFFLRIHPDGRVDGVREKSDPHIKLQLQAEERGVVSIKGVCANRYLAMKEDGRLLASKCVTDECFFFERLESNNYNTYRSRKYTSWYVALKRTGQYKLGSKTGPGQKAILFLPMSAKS
Chain of Follistatin (Homo sapiens) (P19883 whole entry, looked up): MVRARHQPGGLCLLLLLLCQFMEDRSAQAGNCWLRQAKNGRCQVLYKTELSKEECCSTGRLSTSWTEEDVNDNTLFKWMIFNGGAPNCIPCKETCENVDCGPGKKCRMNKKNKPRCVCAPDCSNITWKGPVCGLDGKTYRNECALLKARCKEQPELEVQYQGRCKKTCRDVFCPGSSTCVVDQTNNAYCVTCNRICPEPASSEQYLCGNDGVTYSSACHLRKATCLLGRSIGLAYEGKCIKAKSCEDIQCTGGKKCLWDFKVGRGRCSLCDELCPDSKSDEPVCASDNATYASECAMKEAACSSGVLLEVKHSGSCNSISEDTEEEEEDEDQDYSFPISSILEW
Chain of Albumin (Bos taurus) (P02769 whole entry, looked up): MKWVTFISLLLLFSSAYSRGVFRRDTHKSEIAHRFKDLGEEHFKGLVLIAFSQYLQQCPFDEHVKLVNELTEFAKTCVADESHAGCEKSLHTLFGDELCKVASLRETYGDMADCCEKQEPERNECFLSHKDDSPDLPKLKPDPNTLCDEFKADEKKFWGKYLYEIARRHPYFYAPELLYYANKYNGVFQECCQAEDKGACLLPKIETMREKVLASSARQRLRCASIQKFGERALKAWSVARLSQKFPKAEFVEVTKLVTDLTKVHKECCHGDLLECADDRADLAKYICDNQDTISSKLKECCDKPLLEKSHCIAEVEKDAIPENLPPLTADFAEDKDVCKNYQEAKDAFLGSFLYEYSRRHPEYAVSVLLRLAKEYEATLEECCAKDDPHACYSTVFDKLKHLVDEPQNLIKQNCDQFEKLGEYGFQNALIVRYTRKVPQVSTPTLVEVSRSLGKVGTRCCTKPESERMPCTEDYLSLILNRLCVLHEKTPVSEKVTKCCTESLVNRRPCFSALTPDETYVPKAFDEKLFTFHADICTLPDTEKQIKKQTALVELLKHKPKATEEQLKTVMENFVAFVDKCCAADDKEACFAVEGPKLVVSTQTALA
Chain of Focal adhesion kinase 1 (Homo sapiens) (Q05397 whole entry, looked up): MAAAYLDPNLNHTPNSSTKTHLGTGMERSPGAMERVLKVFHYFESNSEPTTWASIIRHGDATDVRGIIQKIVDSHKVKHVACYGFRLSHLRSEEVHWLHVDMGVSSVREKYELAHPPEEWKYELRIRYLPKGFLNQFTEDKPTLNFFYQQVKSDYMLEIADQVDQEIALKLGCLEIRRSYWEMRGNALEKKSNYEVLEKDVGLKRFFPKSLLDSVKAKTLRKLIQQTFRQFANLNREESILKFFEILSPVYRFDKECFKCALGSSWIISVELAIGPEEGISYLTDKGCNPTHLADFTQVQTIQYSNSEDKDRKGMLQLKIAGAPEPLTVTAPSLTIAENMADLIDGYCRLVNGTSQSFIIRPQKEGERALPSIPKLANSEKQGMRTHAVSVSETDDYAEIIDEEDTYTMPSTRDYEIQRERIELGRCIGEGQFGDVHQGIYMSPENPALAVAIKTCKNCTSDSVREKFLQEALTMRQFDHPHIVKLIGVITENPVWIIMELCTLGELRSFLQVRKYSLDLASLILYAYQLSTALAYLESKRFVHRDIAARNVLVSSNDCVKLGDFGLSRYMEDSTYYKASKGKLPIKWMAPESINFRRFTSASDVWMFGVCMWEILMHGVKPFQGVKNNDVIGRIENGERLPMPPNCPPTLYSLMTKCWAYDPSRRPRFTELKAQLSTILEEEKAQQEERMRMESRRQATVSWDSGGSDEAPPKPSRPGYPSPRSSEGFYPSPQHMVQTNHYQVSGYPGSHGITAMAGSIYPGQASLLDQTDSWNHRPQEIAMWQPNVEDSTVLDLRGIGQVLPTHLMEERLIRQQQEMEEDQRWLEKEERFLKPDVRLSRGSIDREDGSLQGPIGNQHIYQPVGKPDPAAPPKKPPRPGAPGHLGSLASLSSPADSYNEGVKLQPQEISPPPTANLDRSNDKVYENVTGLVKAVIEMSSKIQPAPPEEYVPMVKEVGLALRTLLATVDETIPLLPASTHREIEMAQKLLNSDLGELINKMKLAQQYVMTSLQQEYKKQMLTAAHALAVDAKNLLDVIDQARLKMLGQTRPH
Chain of Concanavalin-A (Canavalia ensiformis) (P02866 whole entry, looked up): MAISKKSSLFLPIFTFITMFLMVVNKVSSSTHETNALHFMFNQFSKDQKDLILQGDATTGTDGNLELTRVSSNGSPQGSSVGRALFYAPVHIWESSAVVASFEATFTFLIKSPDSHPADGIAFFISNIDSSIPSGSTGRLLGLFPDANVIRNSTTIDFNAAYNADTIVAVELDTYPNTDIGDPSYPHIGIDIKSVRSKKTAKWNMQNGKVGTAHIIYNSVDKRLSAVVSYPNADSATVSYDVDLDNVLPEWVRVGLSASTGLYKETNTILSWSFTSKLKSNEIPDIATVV
Chain of Torsin-1A-interacting protein 1 (Homo sapiens) (Q5JTV8 whole entry, looked up): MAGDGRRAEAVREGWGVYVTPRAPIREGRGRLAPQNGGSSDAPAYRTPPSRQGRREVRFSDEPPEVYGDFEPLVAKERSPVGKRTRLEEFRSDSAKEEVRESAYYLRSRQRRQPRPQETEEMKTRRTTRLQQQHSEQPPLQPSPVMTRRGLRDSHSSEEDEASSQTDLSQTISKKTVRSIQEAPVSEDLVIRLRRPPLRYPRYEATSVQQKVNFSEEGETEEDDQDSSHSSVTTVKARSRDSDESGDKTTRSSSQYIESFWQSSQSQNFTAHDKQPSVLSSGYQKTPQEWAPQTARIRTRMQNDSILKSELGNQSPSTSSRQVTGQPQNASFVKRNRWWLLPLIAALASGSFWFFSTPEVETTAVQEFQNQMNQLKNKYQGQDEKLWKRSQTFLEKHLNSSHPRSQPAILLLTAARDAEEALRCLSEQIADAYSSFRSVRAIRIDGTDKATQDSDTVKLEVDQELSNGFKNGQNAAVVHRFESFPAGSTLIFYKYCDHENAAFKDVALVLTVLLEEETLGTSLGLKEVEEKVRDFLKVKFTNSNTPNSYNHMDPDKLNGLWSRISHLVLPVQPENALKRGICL

Take `CC(C)C(=C=CC[C@@H](O)c1ccc(CO)o1)CCO`: the composite z-score was -0.123 in assay [1]; 0.0954 in [2]; 0.42 in [3]; -0.596 with Albumin (Bos taurus); -0.0984 in [5]; -0.11 in assay [6]. The composite z-score in [7] was 0.795; in assay [8], 0.57; in assay [9] it was -0.0333; in the assay on Sam68 (KHDRBS1) it was 0.541; in assay [10], 0.107; in [11], 0.349. Moreover, the composite z-score in assay [12] is 0.635; in [13], -0.356; in assay [14] it was -0.7; in assay [15], 0.401; in [16], 0.987; in assay [17] it was 1.05. The composite Z-score in assay [4] is 1.71 (inactive). In assay [18], this compound showed a z-score of 1.86.
Take `CO[C@H]1O[C@H](CO)[C@@H](OC(=O)Nc2ccccc2)[C@H](OC(=O)Nc2ccc3c(c2)OCO3)[C@H]1OC(=O)Nc1ccc2c(c1)OCO2`: the composite z-score in [1] is 0.0898; in [2], 1.19; in assay [3], 1.51; with Albumin (Bos taurus) it was 0.06; in [5], 0.224; in assay [6] it was -0.0289. The composite z-score in assay [7] is 0.599; in assay [8], 2.14; in assay [9], 0.294; in the assay with Sam68 (KHDRBS1), 1.29; in assay [10] it was -0.494; in [11], 1.18. The composite z-score in assay [12] is 1.75; in [13], 1.19; in assay [14] it was 2.04; in assay [15], 0.172; in assay [16] it was 0.612; in assay [17], -0.0687. In assay [4], the composite Z-score was 0.219 (inactive). In [18], this compound gave a z-score of 0.316.
For the compound `COc1ccc([Si](C)(C)[C@H]2[C@H](CC(=O)N(CCO)Cc3ccccc3)O[C@@]3(C(=O)N(Cc4ccc(N5CCOC5=O)cc4)c4ccccc43)[C@@H]2C)cc1`, the composite z-score in [1] is 0.493; in assay [2], 0.473; in [3] it was 0.639; with Albumin (Bos taurus), -0.604; in [5] it was -0.0044; in assay [6] it was -0.168. The composite z-score in assay [7] is 0.393; in assay [8] it was 0.704; in assay [9] it was 0.0474; in the assay on Sam68 (KHDRBS1), 0.641; in [10], 0.457; in assay [11] it was 1.06. Also, the composite z-score in [12] stood at 0.845; in [13], 0.0593; in [14], 0.16; in assay [15], 0.474; in assay [16], 0.878; in assay [17], 0.66. The composite Z-score in assay [4] was 0.989 (inactive). Moreover, the z-score in [18] was found to be 0.784.
`CCCCCN1CC=CC23O[C@@H]4/C=C\CCC(C)OC(=O)C4[C@H]2C(=O)N(CCO)[C@@H]3C1=O` (stereo not given in full): the composite z-score in [1] is -0.279; in assay [2], 0.552; in assay [3], -0.0418; with Albumin (Bos taurus), -1.09; in assay [5] it was -0.28; in assay [6], -0.172. In addition, the composite z-score in assay [7] is 0.905; in assay [8] it was 0.663; in assay [9], 0.0877; in the assay on Sam68 (KHDRBS1) it was -0.106; in [10] it was -1.79; in assay [11] it was -0.773. The composite z-score is 1.31 in assay [12]; -0.85 in assay [13]; -0.081 in assay [14]; -2.44 in assay [15]; -0.869 in assay [16]; -1.2 in assay [17]. For the same compound, the composite Z-score in [4] is 0.547 (inactive). Moreover, the z-score in assay [18] was 0.33.
As to `C=C(CCCC)/C(=C/C[C@@H](OC(=O)c1ccncc1)c1ccc(OCCO)cc1)c1cnc2ccccc2c1`, the composite z-score in assay [1] is 0.164; in assay [2], 0.168; in assay [3] it was -0.0621; with Albumin (Bos taurus), 0.26; in assay [5], 0.135; in assay [6] it was -0.0859. Moreover, the composite z-score in assay [7] worked out at 0.948; in assay [8], 0.814; in assay [9], 2.07; in the assay with Sam68 (KHDRBS1), 1.03; in assay [10], 1.44; in assay [11], 1.15. The composite z-score is 0.921 in assay [12]; 0.775 in [13]; -0.438 in assay [14]; 0.577 in assay [15]; 1.44 in assay [16]; 1.62 in [17]. In [4], the composite Z-score is -0.0966 (inactive). For the same compound, the z-score in assay [18] was found to be 0.985.
In the case of `Cc1ccc(N2C(=O)c3ccccc3[C@](C)(C(=O)NCC(F)(F)F)[C@@H]2c2ccc(CO)cc2)nc1`, the composite z-score is -0.291 in assay [1]; -0.136 in assay [2]; -0.438 in assay [3]; -1.6 with Albumin (Bos taurus); -0.403 in [5]; -0.177 in assay [6]. Besides, the composite z-score in assay [7] is 0.869; in assay [8], -0.552; in assay [9] it was 0.0759; in the assay with Sam68 (KHDRBS1), -1.78; in assay [10], -1.8; in [11], -1.26. Further, the composite z-score in assay [12] is -1.32; in assay [13], -1.22; in [14], -0.637; in assay [15], -1.94; in [16], -1.6; in assay [17], -0.986. In assay [4], the composite Z-score was -0.326 (inactive). In assay [18], this compound came in with a z-score of -0.2.
